An excerpt weighted towards active compounds, which were near 5.4% of everything screened.
ALR inh – human ALR oxidase inhibition via reduced H2O2; P55789; AID 485317; inhibition, % (concentration not given with the values); hit rate 3.8% among 290,000; purified ALR, DTT oxidation, H2O2 HRP-luminol luminescence;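 active = mean replicate inhibition above about 79%, with every replicate also reaching it, limit read from the data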
Target sequence (P55789 whole entry, looked up): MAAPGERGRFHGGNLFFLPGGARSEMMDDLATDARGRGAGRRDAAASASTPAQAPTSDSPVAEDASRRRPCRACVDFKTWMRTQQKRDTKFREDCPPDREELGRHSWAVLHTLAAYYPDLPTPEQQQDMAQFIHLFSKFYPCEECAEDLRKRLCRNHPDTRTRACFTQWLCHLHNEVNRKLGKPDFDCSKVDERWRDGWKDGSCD
rCAG binder – binds r(CAG) RNA repeats. hit rate 1.3% among 370,000. AID 651821. r(CAG) RNA repeat, TO-PRO-1 dye displacement fluorescence. inhibition, % at 3 µM;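 active = inhibition above the plate cutoff, the mean of all test compounds on that plate plus 3 SD, cut at about 35% in these data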;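 also: 0% = DMSO alone and 100% = 100 µM mitoxantrone as full dye displacement; higher means more dye released from RNA so lower well fluorescence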
APOBEC3A inh – inhibitors of human APOBEC3A DNA deaminase; P31941; recombinant A3A, FAM/TAMRA ssDNA deamination fluorescence; inhibition, % at 20 µM; hit rate 0.41% among 330,000; AID 493011;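 active = at least 40% inhibition at 20 µM here, with at most 30% in a related deaminase screen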;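 also: plate controls were A3A with DMSO for no effect and wells lacking A3A enzyme for full effect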
aDG glyco up – increases alpha dystroglycan glycosylation. Pro5-aDG cells, alpha-DG glycosylation AlphaScreen (IIH6); 0% Pro5, 100% B10-LARGE cell signal. AID 624168. activation, % at 10 µM. hit rate 0.22% among 360,000;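 active = activation of at least 8% versus controls, or a plate z-score of at least 8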;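 also: Pro5 are CHO cells carrying HIG-tagged alpha-DG that lacks glycosylation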
A3G deaminase – inhibitors of human APOBEC3G DNA deaminase; Q9HC16; recombinant A3G, ssDNA deamination FAM/TAMRA fluorescence; inhibition, % at 20 µM; hit rate 0.28% among 330,000;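 active = inhibition of at least 40% at 20 µM, with no more than 30% in the related APOBEC3A deaminase screen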;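 also: plate controls were DMSO wells with A3G for no effect and wells lacking A3G enzyme for full effect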
Target sequence (Q9HC16 whole entry, looked up): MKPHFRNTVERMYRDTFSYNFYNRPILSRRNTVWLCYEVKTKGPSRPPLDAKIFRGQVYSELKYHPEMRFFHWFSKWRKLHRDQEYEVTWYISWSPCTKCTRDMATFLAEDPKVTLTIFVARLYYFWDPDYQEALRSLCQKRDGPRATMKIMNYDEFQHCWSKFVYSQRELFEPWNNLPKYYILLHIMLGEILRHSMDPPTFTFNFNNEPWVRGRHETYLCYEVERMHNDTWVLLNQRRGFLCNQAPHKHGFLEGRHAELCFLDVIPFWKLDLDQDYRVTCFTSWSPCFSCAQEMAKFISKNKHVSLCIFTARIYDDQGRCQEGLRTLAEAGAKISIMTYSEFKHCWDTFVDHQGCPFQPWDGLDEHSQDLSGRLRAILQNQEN
PHOSPHO1 inh – PHOSPHO1 (human) inhibition; Q8TCT1; recombinant PHOSPHO1, absorbance phosphatase assay; inhibition, % at 13.3 µM; hit rate 1.1% among 290,000; in the data active = inhibition above about 60%
Numbers without * were called inactive.

O=C1c2cccc3c([N+](=O)[O-])ccc(c23)C(=O)N1c1nccs1 was read as ALR inh 17, rCAG binder 2, APOBEC3A inh 0, aDG glyco up 1, A3G deaminase -5 and PHOSPHO1 inh 97*.
Screening CCCn1c(=O)c2ccccc2n2c(SCC(=O)c3ccc(F)cc3)nnc12 returned PHOSPHO1 inh -34.
COc1ccc2nc(N3CCCC3)[nH]c2c1 was read as ALR inh 96*, rCAG binder -1, APOBEC3A inh 2, aDG glyco up 0, A3G deaminase -3 and PHOSPHO1 inh 19.
Screening CCOC(=O)CSc1nnc(-c2cc(OC)c(OC)c(OC)c2)o1 returned ALR inh 0, rCAG binder -6, APOBEC3A inh -3, aDG glyco up 0, A3G deaminase -10 and PHOSPHO1 inh 33.
`CC1=C(C(=O)N2CCCCCC2)CC(CC(=O)NC2CCCCC2)C(=O)N1Cc1ccc(C(C)(C)C)cc1` (configuration not stated) gave rCAG binder 4 and aDG glyco up 0.
`Cc1ccc(C(=O)N/C(=C\c2ccc(-c3ccccc3[N+](=O)[O-])o2)C(=O)NCCCN(C)C)cc1` gave ALR inh 2, rCAG binder -4, APOBEC3A inh 1, aDG glyco up 3, A3G deaminase -1 and PHOSPHO1 inh 19.
`Nc1nc(/C=C/c2cccnc2)nc(-c2ccccc2O)n1` gave ALR inh 94*, rCAG binder 6, APOBEC3A inh -3, aDG glyco up -1, A3G deaminase -2 and PHOSPHO1 inh 5.
`N#Cc1cc2ccccc2nc1SCC(=O)Nc1ccccc1N1CCOCC1` gave ALR inh -22, rCAG binder -2, aDG glyco up 0 and PHOSPHO1 inh 37.
Screening Cc1nc(SCC(=O)c2cccc([N+](=O)[O-])c2)n[nH]1 returned rCAG binder 1, APOBEC3A inh -14, aDG glyco up 0, A3G deaminase -9 and PHOSPHO1 inh 7.
CCOC(=O)c1c(C)c(C(=O)NCC2CCCO2)c(C)n1CC (configuration not stated) was read as ALR inh -2, APOBEC3A inh 2, aDG glyco up 0, A3G deaminase 0 and PHOSPHO1 inh 3.
COc1ccc(/C=N/NC(=O)c2ccco2)cc1Cn1nc(C)c([N+](=O)[O-])c1C was read as ALR inh 26, rCAG binder 2, APOBEC3A inh 3, aDG glyco up 0, A3G deaminase -6 and PHOSPHO1 inh -22.
COc1cc(/C=N/NC(=O)c2cccs2)ccc1O was read as ALR inh 99*, rCAG binder -2, APOBEC3A inh 0, aDG glyco up 0, A3G deaminase -5 and PHOSPHO1 inh 20.
O=C(Cc1cc(=O)[nH][nH]1)N/N=C/c1ccccc1C(F)(F)F was read as rCAG binder 4.
`FC(F)(F)c1cc(Cl)c2nc(-c3ccco3)c(Cc3ccccc3C(F)(F)F)n2c1` gave rCAG binder 58* and aDG glyco up 0.
Screening CCOC(=O)c1c(NC(=O)CSc2nnc(CNc3ccc(Cl)cc3)o2)sc(C)c1C returned ALR inh 84*, rCAG binder 2, APOBEC3A inh 1, aDG glyco up 0, A3G deaminase 0 and PHOSPHO1 inh -8.
CC(C)(C)C(=O)CSc1nnc(SCc2cccc3ccccc23)s1 was read as rCAG binder 0.
Screening Cc1n[nH]c(C)c1Sc1ccccc1[N+](=O)[O-] returned ALR inh -5, rCAG binder -3, APOBEC3A inh -3, aDG glyco up 0, A3G deaminase -6 and PHOSPHO1 inh 36.
Screening CC1=C(C#N)C(=O)NC(=O)/C1=C\c1ccc(-c2cc(C)c(C)cc2[N+](=O)[O-])o1 returned rCAG binder 55*, aDG glyco up 0 and PHOSPHO1 inh -6.
Screening Cc1nc(C)c(-c2csc(Nc3ccc(F)cc3)n2)s1 returned ALR inh 94*, rCAG binder 3, APOBEC3A inh 4, aDG glyco up 2, A3G deaminase -6 and PHOSPHO1 inh 46.
Screening Cc1ccccc1-n1c(-c2ccc3ccccc3n2)n[nH]c1=S returned ALR inh 18, rCAG binder 9, APOBEC3A inh -10, aDG glyco up 0, A3G deaminase 3 and PHOSPHO1 inh 71*.
Screening CC(=O)Nc1ccc(SCC(=O)NCC2(N3CCCCC3)CCCCC2)cc1 returned ALR inh 99*, rCAG binder 13, APOBEC3A inh -3, aDG glyco up 0 and A3G deaminase -9.
`CCOC(=O)Cc1cc(=O)n2[nH]c(C)c(-c3ccc(Cl)cc3)c2n1` gave ALR inh 99*, rCAG binder 34, APOBEC3A inh -7, aDG glyco up 0, A3G deaminase 1 and PHOSPHO1 inh 10.
Screening CCCn1c(SCC(=O)Nc2cccc(F)c2)nc(O)cc1=O returned ALR inh 99*, rCAG binder 30, APOBEC3A inh -5, aDG glyco up 0 and A3G deaminase -14.
Screening C/C(=N\NC(=O)c1cc2ccccc2cc1O)c1ccccn1 returned ALR inh 12, rCAG binder 47*, APOBEC3A inh -6, aDG glyco up -1, A3G deaminase -5 and PHOSPHO1 inh 18.
For COC(=O)c1cc(Cl)cc(Cl)c1OS(=O)(=O)N(C)C the results were ALR inh 99*, rCAG binder -7, APOBEC3A inh -1, aDG glyco up 0, A3G deaminase -5 and PHOSPHO1 inh 16.
`Cc1cc(C)cc(N(CC(=O)NC2CCC(C)CC2)S(=O)(=O)c2ccccc2)c1` (configuration not stated) gave rCAG binder 2.
For O=C(C1CCCN(S(=O)(=O)c2ccc(Br)s2)C1)N1CCN(Cc2ccccc2)CC1 (configuration not stated) the results were rCAG binder 2.
For Cc1cccc(-n2c(O)c(C=Nc3cccc(O)c3)c3ccccc3c2=O)n1 the results were ALR inh 1, rCAG binder 3, APOBEC3A inh -6, aDG glyco up 0, A3G deaminase -8 and PHOSPHO1 inh 0.
Screening COC(=O)c1cc(-c2ccc(F)cc2OCc2ccccc2)c(=O)n2c1CCC2 returned rCAG binder 0.
Cc1ccccc1S(=O)(=O)N(CC(O)CN1CCCCC1)c1ccccc1 (configuration not stated) was read as ALR inh -7, rCAG binder -2, APOBEC3A inh -7, aDG glyco up 0, A3G deaminase -9 and PHOSPHO1 inh 54.
`S=c1[nH]ccc2ccccc12` gave rCAG binder 1 and aDG glyco up 0.
`Cc1cccc(NC(=O)C2CCCN2S(=O)(=O)c2cccc3cccnc23)c1C` (configuration not stated) gave rCAG binder 2.
For NC(=O)C1(N2CCCCC2)CCN(C(=O)CSc2nc3ccccc3s2)CC1 the results were rCAG binder -5, APOBEC3A inh -7, aDG glyco up 0, A3G deaminase -9 and PHOSPHO1 inh -28.
